# The supplement of paper PMC8728848
# This is one part of a sample in which the strongest signals are shown more often than they occur.
# How the values were obtained:
# Experiment in all cases: glycan array binding signal (z-score within array); higher = stronger binding
# Conditions in all cases: glycan notation: IUPAC condensed, linker removed
# [1] = target: GlcNAc(a1-4)Gal(b1-4)GlcNAc
# Procedure, shortened: (§1)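 Glycan array data were curated from 3228 arrays in the Consortium for Functional Glycomics database and kept only where the protein sequence was available. Glycan names were converted to IUPAC-condensed notation, and columns mapping to the same glycan were averaged. The binding signal is a within-array Z-score, averaged across arrays of the same protein sequence at different concentrations or buffers and across linkers. Negative Z-scores can be read as non-binding.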
# [2] = target: GlcNAc(b1-2)[GlcNAc(b1-4)]Man(a1-3)[GlcNAc(b1-2)Man(a1-6)]Man(b1-4)GlcNAc(b1-4)GlcNAc
# Procedure, shortened: as §1
# [3] = target: GlcNAc(b1-2)[GlcNAc(b1-6)]Man(a1-6)[GlcNAc(b1-2)Man(a1-3)]Man(b1-4)GlcNAc(b1-4)[Fuc(a1-6)]GlcNAc
# Procedure, shortened: as §1
# [4] = target: GlcNAc(b1-3)Gal(b1-3)GalNAc
# Procedure, shortened: as §1
# [5] = target: GlcNAc(b1-3)Gal(b1-4)GlcNAc(b1-3)Gal(b1-4)GlcNAc(b1-2)Man(a1-3)[GlcNAc(b1-3)Gal(b1-4)GlcNAc(b1-3)Gal(b1-4)GlcNAc(b1-2)Man(a1-6)]Man(b1-4)GlcNAc(b1-4)[Fuc(a1-6)]GlcNAc
# Procedure, shortened: as §1
# [6] = target: GlcNAc(b1-3)Gal(b1-4)GlcNAc(b1-3)GalNAc
# Procedure, shortened: as §1
# [7] = target: GlcNAc(b1-3)Man
# Procedure, shortened: as §1
# [8] = target: GlcNAc(b1-4)GlcNAc(b1-4)GlcNAc
# Procedure, shortened: as §1
# [9] = target: GlcNAc(b1-4)GlcNAc(b1-4)GlcNAc(b1-4)GlcNAc(b1-4)GlcNAc
# Procedure, shortened: as §1
# [10] = target: GlcNAc(b1-6)Gal(b1-4)GlcNAc
# Procedure, shortened: as §1
# [11] = target: Kdn(a2-3)Gal(b1-4)Glc
# Procedure, shortened: as §1
# [12] = target: Man(a1-2)Man(a1-3)[Man(a1-2)Man(a1-6)]Man(a1-6)[Man(a1-2)Man(a1-2)Man(a1-3)]Man(b1-4)GlcNAc(b1-4)GlcNAc
# Procedure, shortened: as §1
# [13] = target: Man(a1-2)Man(a1-3)[Man(a1-2)Man(a1-6)]Man(a1-6)[Man(a1-3)[Man(a1-6)]Man(a1-6)]Man(b1-4)GlcNAc(b1-4)GlcNAc
# Procedure, shortened: as §1
# [14] = target: Man(a1-2)Man(a1-3)[Man(a1-6)]Man(a1-6)[Man(a1-2)Man(a1-3)]Man(b1-4)GlcNAc(b1-4)GlcNAc
# Procedure, shortened: as §1
# [15] = target: Man(a1-2)Man(a1-6)[Man(a1-3)]Man(a1-6)[Man(a1-2)Man(a1-2)Man(a1-3)]Man(b1-4)GlcNAc(b1-4)GlcNAc
# Procedure, shortened: as §1
# [16] = target: Man(a1-3)[Man(a1-6)]Man(a1-6)[Man(a1-2)Man(a1-3)]Man(b1-4)GlcNAc(b1-4)GlcNAc
# Procedure, shortened: as §1
# [17] = target: Man(a1-3)[Man(a1-6)]Man(a1-6)[Man(a1-3)]Man(b1-4)GlcNAc(b1-4)GlcNAc
# Procedure, shortened: as §1
# [18] = target: Man(a1-3)[Man(a1-6)]Man(b1-4)GlcNAc(b1-4)GlcNAc
# Procedure, shortened: as §1
# [19] = target: Neu5Ac(a2-3)Gal(b1-3)GlcNAc
# Procedure, shortened: as §1
# [20] = target: Neu5Ac(a2-3)Gal(b1-3)GlcNAc(b1-4)Gal(b1-4)Glc
# Procedure, shortened: as §1
# [21] = target: Neu5Ac(a2-3)Gal(b1-3)[GlcNAc(b1-6)]GalNAc
# Procedure, shortened: as §1
# [22] = target: Neu5Ac(a2-3)Gal(b1-3)[Neu5Ac(a2-3)Gal(b1-4)]GlcNAc
# Procedure, shortened: as §1
# [23] = target: Neu5Ac(a2-3)Gal(b1-3)[Neu5Ac(a2-6)]GlcNAc(b1-3)[Fuc(a1-3)[Gal(b1-4)]GlcNAc(b1-6)]Gal(b1-4)Glc
# Procedure, shortened: as §1
# [24] = target: Neu5Ac(a2-3)Gal(b1-4)GlcNAc(b1-2)Man(a1-3)[GlcNAc(b1-4)][Neu5Ac(a2-3)Gal(b1-4)GlcNAc(b1-2)Man(a1-6)]Man(b1-4)GlcNAc(b1-4)GlcNAc
# Procedure, shortened: as §1
# [25] = target: Neu5Ac(a2-3)Gal(b1-4)GlcNAc(b1-2)Man(a1-3)[Neu5Ac(a2-3)Gal(b1-4)GlcNAc(b1-2)Man(a1-6)]Man(b1-4)GlcNAc(b1-4)[Fuc(a1-6)]GlcNAc
# Procedure, shortened: as §1
# [26] = target: Neu5Ac(a2-3)Gal(b1-4)GlcNAc(b1-3)Gal(b1-4)GlcNAc(b1-3)Gal(b1-4)GlcNAc(b1-2)Man(a1-3)[Neu5Ac(a2-3)Gal(b1-4)GlcNAc(b1-3)Gal(b1-4)GlcNAc(b1-3)Gal(b1-4)GlcNAc(b1-2)Man(a1-6)]GalNAc
# Procedure, shortened: as §1
# [27] = target: Neu5Ac(a2-3)Gal(b1-4)GlcNAc(b1-3)Gal(b1-4)GlcNAc(b1-3)[Neu5Ac(a2-3)Gal(b1-4)GlcNAc(b1-3)Gal(b1-4)GlcNAc(b1-6)]GalNAc
# Procedure, shortened: as §1
# [28] = target: Neu5Ac(a2-3)Gal(b1-4)[Fuc(a1-3)]GlcNAc
# Procedure, shortened: as §1
# [29] = target: Neu5Ac(a2-3)Gal(b1-4)[Fuc(a1-3)]GlcNAc(b1-3)Gal(b1-4)GlcNAc
# Procedure, shortened: as §1
# [30] = target: Neu5Ac(a2-3)[GalNAc(b1-4)]Gal(b1-4)Glc
# Procedure, shortened: as §1
binder,measurement,setting,value
"UDA (Urtica dioica), P11218 (protein) MMMRFLSAVVIMSSAMAVGLVSAQRCGSQGGGGTCPALWCCSIWGWCGDSEPYCGRTCENKCWSGERSDHRCGAAVGNPPCGQDRCCSVHGWCGGGNDYCSGSKCQYRCSSSVRGPRVALSGNSTANSIGNVVVTEPLFDQMFSHRKDCPSQGFYSYHSFLVAAESFPAFGTIGDVATRKREVAAFLAHISQATSGERSDVENPHAWGLCHINTTTVTENDFCTSSDWPCAAGKKYSPRGPIQLTHNFNYGLAGQAIGEDLIQNPDLVEKDPIISFKTALWFWMSQHDNKPSCHDIVLNANSAANRIPNKGVIGNIISRAFGHDDFAVRSSSIGFYKRYCDMLGVSYGHDLKYWFDNTPSSEFQRIQMRVAA",glycan array binding signal (z-score),[1],0.188
same,glycan array binding signal (z-score),[2],0.083
same,glycan array binding signal (z-score),[3],-0.162
same,glycan array binding signal (z-score),[4],-0.181
same,glycan array binding signal (z-score),[5],0.026
same,glycan array binding signal (z-score),[6],-0.182
same,glycan array binding signal (z-score),[7],-0.17
same,glycan array binding signal (z-score),[8],2.6
same,glycan array binding signal (z-score),[9],2.39
same,glycan array binding signal (z-score),[10],-0.173
same,glycan array binding signal (z-score),[11],-0.168
same,glycan array binding signal (z-score),[12],4.32
same,glycan array binding signal (z-score),[13],4.79
same,glycan array binding signal (z-score),[14],4.54
same,glycan array binding signal (z-score),[15],8.27
same,glycan array binding signal (z-score),[16],10.8
same,glycan array binding signal (z-score),[17],5.89
same,glycan array binding signal (z-score),[18],6.43
same,glycan array binding signal (z-score),[19],-0.164
same,glycan array binding signal (z-score),[20],-0.174
same,glycan array binding signal (z-score),[21],-0.176
same,glycan array binding signal (z-score),[22],-0.25
same,glycan array binding signal (z-score),[23],-0.177
same,glycan array binding signal (z-score),[24],-0.174
same,glycan array binding signal (z-score),[25],-0.169
same,glycan array binding signal (z-score),[26],-0.024
same,glycan array binding signal (z-score),[27],-0.161
same,glycan array binding signal (z-score),[28],-0.19
same,glycan array binding signal (z-score),[29],-0.171
same,glycan array binding signal (z-score),[30],-0.189
